Molecules are shown by their SMILES. Values without a mark were called inactive. Inconclusive results are not listed. Calls of active or inactive are those of the source. Unless noted, calls follow the shape of the full dose curve.

This passage reports Potency and outcome results from PubChem BioAssay (Tox21).

Experiment [1] is described as follows: Nuclear factor erythroid 2-related factor 2/antioxidant responsive element (Nrf2/ARE) small molecule agonists: qHTS cell viability counter screen in human keratinocytes (AID 1919968; active = well fitted curve in the direction sought with a large enough effect in the repeat runs; an effect the other way counts as inactive or inconclusive; also: nearly all actives have a fitted effect of over 55% in size). Put shortly: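 Seed 1,500 KeratinoSens cells per well, then incubate 5 h at 37 C/5% CO2. Add compounds in DMSO and incubate 23 h. Add CellTiter-Fluor, wait 1 h and read fluorescence.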

The nature of experiment [2]: Nuclear factor erythroid 2-related factor 2/antioxidant responsive element (Nrf2/ARE) small molecule agonists: luciferase reporter gene qHTS assay in human keratinocytes (AID 1919969). Also: nearly all actives have a fitted effect of over 35% in size.
Experiment [3] concerns the target Gonadotropin-releasing hormone receptor (Homo sapiens) (UniProt P30968). The experiment in a line: Human gonadotropin-releasing hormone receptor (GnRHR) small molecule agonists, calcium flux assay in GnRHR-HEK293 cells (AID 1920063). Also: nearly all actives have a fitted effect of over 35% in size. Summed up: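 Cells: HEK293 stably expressing human GnRHR. Steps: overnight (18 h) culture, 1 h calcium dye loading at 37 C, compound addition, kinetic fluorescence read at 480/540 nm. Each compound tested at 15 concentrations in triplicate.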

Experiment [4] concerns the target KiSS-1 receptor (Homo sapiens) (UniProt Q969F8). The experiment in a line: Human kisspeptin (KISS1R) small molecule agonists, calcium flux assay in KISS1R-HEK293 cells (AID 1920064; active = well fitted curve in the direction sought with a large enough effect in the repeat runs; an effect the other way counts as inactive or inconclusive). Put shortly: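 Cells plated and incubated 18 h; dye added, 1 h at 37 C; compounds in DMSO pinned in; signal read at 480/540 nm every second for 3 min. Each compound tested at 15 concentrations in triplicate.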

Experiment [5] is described as follows: G protein-coupled receptor (GPCR) small molecule agonists, calcium flux assay: HEK293 wild type cell line counter screen (AID 1920065). Summed up:
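Counter-screen of the Tox21 10K library for non-specific calcium release: dye-loaded cells received compounds in DMSO and were monitored by kinetic fluorescence (480/540 nm, 3 min). Fifteen concentrations, run in triplicate.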

The nature of experiment [6]: p53 small molecule agonists, cell-based qHTS assay with human liver microsomes: qHTS cell viability counter screen (AID 1963579). Also: nearly all actives have a fitted effect of over 45% in size. Put shortly:
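Metabolic activation used human liver microsomes and NADPH, both 0.5 mg/mL final, over 16 hours at 37 C on p53RE-bla cells (4,000/well). Cytotoxicity measured by CellTiter-Glo luminescence, 30 min at room temperature.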

The nature of experiment [7]: p53 small molecule agonists, cell-based qHTS assay: qHTS cell viability counter screen (AID 1963581). Also: nearly all actives have a fitted effect of over 45% in size. Put shortly:
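Cells: HCT-116 with p53 response element-driven beta-lactamase. Treatment: 16 h, 37 C, compounds in DMSO. Read: CellTiter-Glo luminescence after 30 min RT.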

Experiment [8] can be described thus: p53 small molecule agonists, cell-based qHTS assay (AID 1963582; active = well fitted activation curve with a large enough effect in the signal ratio in the repeat runs, not every such curve was filed as active; the % refers to the signal ratio). Put shortly:
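Quantitative HTS in p53RE-bla cells: after a 5 h settling period, compounds delivered in DMSO were left on cells for 16 h at 37 C, and reporter induction was measured as fluorescence following 2 h substrate loading.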

For experiment [9], the target named is 5-hydroxytryptamine receptor 2A (Homo sapiens) (UniProt P28223). The experiment in a line: 5-hydroxytryptamine receptor 2A (HTR2A) small molecule agonists, cell-based qHTS assay (AID 1963587). Also: nearly all actives have a fitted effect of over 30% in size. Summed up:
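Kinetic calcium-flux fluorescence (2 min, 1 sec intervals) after compound addition in agonist mode. HTR2A-CHO cells were cultured 18 h, then dye-loaded 1 h at 37 C.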

Experiment [10] concerns the target Muscarinic acetylcholine receptor M1 (Homo sapiens) (UniProt P11229). The experiment in a line: Cholinergic receptor muscarinic 1 (CHRM1) small molecule antagonists, cell-based qHTS assay (AID 1963588). Also: nearly all actives have a fitted effect of over 40% in size. Also: potency is read from the fitted curve at half-maximal effect. Summed up: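 CHRM1-CHO calcium-flux assay, antagonist mode. Cells were seeded 18 h, dye-loaded 1 h at 37 C and given compound for 5 min at RT, then acetylcholine was added at 50nM. FDSS fluorescence was read 3 min; 15 concentrations, three runs.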

Experiment [11] has the same target. The experiment in a line: Cholinergic receptor muscarinic 1 (CHRM1) small molecule agonists, cell-based qHTS assay (AID 1963589). Also: nearly all actives have a fitted effect of over 35% in size. Summed up:
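Agonist-mode qHTS in CHO cells stably carrying human muscarinic M1. Intracellular calcium is tracked by fluorescence every second after compound transfer; each compound runs at 15 concentrations in three independent runs.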

A short description of experiment [12]: cAMP Responsive Elements (CRE) small molecule agonists, cell-based qHTS assay (AID 1963590). Put shortly:
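Agonist mode qHTS in CRE-bla HEK 293T cells: compounds dosed from DMSO for 3 h at 37 C/5% CO2, followed by LiveBLAzer B/G FRET substrate for 2 h at room temperature.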

Experiment [13] in a line: cAMP Responsive Elements (CRE) small molecule antagonists, cell-based qHTS assay (AID 1963591; active = well fitted inhibition curve with a large enough effect in the signal ratio in the repeat runs, not every such curve was filed as active; the % refers to the signal ratio). Put shortly: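 Antagonist mode: test compounds are co-incubated with the adenylyl cyclase activator NKH477 (0.25 uM final) on CRE-bla HEK293T cells for 3 h at 37 °C, followed by LiveBLAzer substrate loading.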
The target of experiment [14] is Beta-2 adrenergic receptor (Homo sapiens) (UniProt P07550). The experiment in a line: Adrenergic beta2 receptor (ADRB2) small molecule antagonists, cell-based qHTS assay (AID 1963592). Also: series mostly up to about 92 µM; nearly all actives have a fitted effect of over 50% in size. Summed up:
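Cells (CHO, stable ADRB2 overexpression) incubated 18-20hr at 37C; compounds added from DMSO; agonist mix (1nM isoproterenol, 100uM IBMX, 25uM Ro-20-1724) added; 0.5hr RT; d2-cAMP and anti-cAMP-cryptate added; 1hr RT; 665/615 nm read.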

Experiment [15] deals with D(2) dopamine receptor (Homo sapiens) (UniProt P14416). The experiment in a line: Dopamine D2 receptor (DRD2) small molecule agonists, cell-based qHTS assay (AID 1963594). Also: nearly all actives have a fitted effect of over 35% in size. Summed up:
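cAMP accumulation in DRD2-HEK293 cells measured by HTRF after 1 h detection; compounds added 10 min before NKH477 (200nM […]) forskolin-analogue stimulation, 30 min at room temperature, with Ro20-1724 present at 0.1 mM final.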

The target is the same in experiment [16]. The experiment in a line: Dopamine D2 receptor (DRD2) small molecule antagonists, cell-based qHTS assay (AID 1963595; active = well fitted inhibition curve with a large enough effect in the signal ratio in the repeat runs, with a control signal flat; the % refers to the signal ratio). Summed up: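 DRD2-HEK293; 0.1 mM Ro20-1724; cpd 10 min RT; NKH477 200 nM + quinpirole 12 nM, 30 min RT; HTRF cAMP (cAMP-d2/anti-cAMP cryptate), 665/620 nm ratio after 1 h.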
Experiment [17] can be described thus: p53 small molecule agonists, cell-based qHTS assay with rat liver microsomes (AID 1963578). Put shortly: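 Metabolic activation by rat liver microsomes and NADPH, each 0.5 mg/mL final, added right after compounds to p53RE-bla reporter cells (4,000/well, plated 5 h earlier). 16 h at 37 C, then LiveBLAzer substrate for 2 h at room temperature in the dark; fluorescence read-out.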

A short description of experiment [18]: p53 small molecule agonists, cell-based qHTS assay with rat liver microsomes: qHTS cell viability counter screen (AID 1963580). Also: nearly all actives have a fitted effect of over 45% in size. Put shortly:
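Intracellular ATP, by CellTiter-Glo luminescence, defines viability. HCT-116 p53RE-bla cells, 4,000 per well, were compound-treated in the presence of rat liver microsomes and NADPH for 16 h at 37 C.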

A short description of experiment [19]: p53 small molecule agonists, cell-based qHTS assay with human liver microsomes (AID 1963577).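 Also: p53 response element beta-lactamase reporter cells with liver microsomes plus NADPH.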 Summed up:
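With metabolic activation: human liver microsomes (0.5 mg/mL final) plus NADPH (0.5 mg/mL final) added alongside compounds to p53RE-bla cells; 16 h 37 C exposure; beta-lactamase read by LiveBLAzer fluorescence.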

Experiment [20] addresses 5-hydroxytryptamine receptor 2A (Homo sapiens) (UniProt P28223). The experiment in a line: 5-hydroxytryptamine receptor 2A (HTR2A) small molecule antagonists, cell-based qHTS assay (AID 1963586). Also: nearly all actives have a fitted effect of over 45% in size. Put shortly:
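Antagonist-mode intracellular calcium assay: DOI (4 nM) added after 5 min compound pre-incubation at room temperature to dye-loaded HTR2A-CHO cells. Fluorescence followed for 3 min, sampled every second.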

Sequence of Muscarinic acetylcholine receptor M1 (Homo sapiens) (P11229 whole entry, looked up): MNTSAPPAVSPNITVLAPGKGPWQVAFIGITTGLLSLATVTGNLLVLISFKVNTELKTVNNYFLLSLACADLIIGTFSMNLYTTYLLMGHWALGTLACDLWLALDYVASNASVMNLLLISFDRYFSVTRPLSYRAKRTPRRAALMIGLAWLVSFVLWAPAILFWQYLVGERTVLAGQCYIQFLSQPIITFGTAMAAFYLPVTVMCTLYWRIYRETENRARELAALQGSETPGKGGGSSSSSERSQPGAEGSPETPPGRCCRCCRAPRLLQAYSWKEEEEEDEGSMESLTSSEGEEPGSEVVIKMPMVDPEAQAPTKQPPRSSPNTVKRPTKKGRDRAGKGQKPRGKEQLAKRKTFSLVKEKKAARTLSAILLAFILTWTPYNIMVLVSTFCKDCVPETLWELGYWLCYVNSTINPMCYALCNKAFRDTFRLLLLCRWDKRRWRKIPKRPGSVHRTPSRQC
Sequence of D(2) dopamine receptor (Homo sapiens) (P14416 whole entry, looked up): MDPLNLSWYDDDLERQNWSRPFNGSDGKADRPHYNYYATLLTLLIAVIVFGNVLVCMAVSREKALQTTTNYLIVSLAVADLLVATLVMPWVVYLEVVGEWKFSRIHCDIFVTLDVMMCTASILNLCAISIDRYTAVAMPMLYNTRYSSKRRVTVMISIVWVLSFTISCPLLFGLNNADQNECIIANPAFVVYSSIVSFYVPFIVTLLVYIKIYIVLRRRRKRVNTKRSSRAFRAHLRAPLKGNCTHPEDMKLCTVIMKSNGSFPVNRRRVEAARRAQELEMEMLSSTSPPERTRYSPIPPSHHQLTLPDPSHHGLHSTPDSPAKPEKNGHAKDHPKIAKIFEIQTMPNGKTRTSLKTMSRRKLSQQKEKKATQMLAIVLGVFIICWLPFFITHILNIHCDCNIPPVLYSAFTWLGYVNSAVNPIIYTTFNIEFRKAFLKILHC
Sequence of 5-hydroxytryptamine receptor 2A (Homo sapiens) (P28223 whole entry, looked up): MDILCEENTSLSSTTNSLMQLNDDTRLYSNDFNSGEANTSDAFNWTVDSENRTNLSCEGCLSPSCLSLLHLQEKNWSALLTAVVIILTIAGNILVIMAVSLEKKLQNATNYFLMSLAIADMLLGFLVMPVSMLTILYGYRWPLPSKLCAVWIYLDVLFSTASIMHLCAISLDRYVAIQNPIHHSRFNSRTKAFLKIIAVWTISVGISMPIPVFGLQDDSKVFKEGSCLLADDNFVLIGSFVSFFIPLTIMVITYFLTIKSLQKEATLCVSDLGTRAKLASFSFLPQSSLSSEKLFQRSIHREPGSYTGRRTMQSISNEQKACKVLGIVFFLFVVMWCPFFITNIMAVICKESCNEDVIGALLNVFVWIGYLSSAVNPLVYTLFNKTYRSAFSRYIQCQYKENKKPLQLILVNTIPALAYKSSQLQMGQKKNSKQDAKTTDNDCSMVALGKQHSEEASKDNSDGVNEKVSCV
Sequence of KiSS-1 receptor (Homo sapiens) (Q969F8 whole entry, looked up): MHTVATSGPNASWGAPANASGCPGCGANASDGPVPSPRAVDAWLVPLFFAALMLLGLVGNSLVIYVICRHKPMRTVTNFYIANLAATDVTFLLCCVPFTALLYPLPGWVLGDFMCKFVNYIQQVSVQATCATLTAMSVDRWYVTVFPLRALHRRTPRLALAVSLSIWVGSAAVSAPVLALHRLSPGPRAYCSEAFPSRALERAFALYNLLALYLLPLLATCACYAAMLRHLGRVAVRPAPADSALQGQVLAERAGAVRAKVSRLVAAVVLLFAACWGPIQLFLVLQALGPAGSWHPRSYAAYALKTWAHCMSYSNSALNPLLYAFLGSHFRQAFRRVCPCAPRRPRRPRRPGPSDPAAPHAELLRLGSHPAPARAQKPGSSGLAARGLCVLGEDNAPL
Sequence of Beta-2 adrenergic receptor (Homo sapiens) (P07550 whole entry, looked up): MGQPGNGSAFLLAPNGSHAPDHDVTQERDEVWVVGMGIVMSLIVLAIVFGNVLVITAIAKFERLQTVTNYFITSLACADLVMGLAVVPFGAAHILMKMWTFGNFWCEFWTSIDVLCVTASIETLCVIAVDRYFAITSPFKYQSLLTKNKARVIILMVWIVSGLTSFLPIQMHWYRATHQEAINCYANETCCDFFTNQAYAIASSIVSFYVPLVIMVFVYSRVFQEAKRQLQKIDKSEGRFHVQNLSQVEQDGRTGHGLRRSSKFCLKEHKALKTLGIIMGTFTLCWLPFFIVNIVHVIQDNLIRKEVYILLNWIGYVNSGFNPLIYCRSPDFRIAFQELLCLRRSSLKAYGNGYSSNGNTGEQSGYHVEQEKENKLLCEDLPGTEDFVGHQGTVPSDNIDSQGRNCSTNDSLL
Sequence of Gonadotropin-releasing hormone receptor (Homo sapiens) (P30968 whole entry, looked up): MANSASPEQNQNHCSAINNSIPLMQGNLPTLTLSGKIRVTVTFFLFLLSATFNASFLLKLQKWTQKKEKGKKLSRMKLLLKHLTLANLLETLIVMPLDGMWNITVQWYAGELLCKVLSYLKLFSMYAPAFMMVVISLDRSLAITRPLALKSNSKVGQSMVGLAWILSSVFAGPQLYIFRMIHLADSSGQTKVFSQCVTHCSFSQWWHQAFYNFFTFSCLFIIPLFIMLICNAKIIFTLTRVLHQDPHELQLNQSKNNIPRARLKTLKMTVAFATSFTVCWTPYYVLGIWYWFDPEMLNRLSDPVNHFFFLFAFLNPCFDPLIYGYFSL

In the case of `SC1CCCCC1`, the Potency result in experiment [1], in experiment [2], in experiment [3], in experiment [6], in experiment [7] and in [8] was “inactive” throughout. The Potency entry in [9], in experiment [10], in experiment [11], in [12], in experiment [13] and in experiment [14] was “inactive” throughout. Further, the Potency result in experiment [15] and in [16] was “inactive” throughout. Further, the result in experiment [4] and in [5] was inactive.

Regarding `CNCCC(Oc1ccccc1OC)c1ccccc1` (stereo unspecified), the Potency result in experiment [1], in experiment [2], in experiment [3], in [17], in experiment [18] and in experiment [9] was “inactive” throughout. Also, the Potency result in [11], in [12], in experiment [13], in experiment [15] and in experiment [16] was “inactive” each time. Further, the result in [4] and in [5] was inactive. In experiment [10], the Potency is 16.3 µM (active).

With `OCCC(F)(F)C(F)(F)C(F)(F)C(F)(F)C(F)(F)C(F)(F)C(F)(F)C(F)(F)F`, the Potency entry in experiment [1], in experiment [2], in experiment [3], in [6], in [18] and in experiment [7] was “inactive” in each case. The Potency result in experiment [9], in [10], in experiment [11], in experiment [12], in [13] and in [16] was “inactive” throughout. Besides, the outcome in experiment [4] and in experiment [5] was inactive.

As to `O=C(O)C(Cc1cc(I)c(O)c(I)c1)c1ccccc1` (stereo unspecified), the Potency entry in experiment [1], in experiment [2], in experiment [3], in [19], in experiment [17] and in experiment [6] was “inactive” throughout. For the same compound, the Potency entry in experiment [18], in experiment [7], in experiment [8], in experiment [20], in experiment [9] and in [10] was “inactive” throughout. Also, the Potency result in [11], in [13], in experiment [14] and in experiment [15] was “inactive” each time. Moreover, in experiment [4], the outcome was inactive.

As for `CC(C(=O)O)c1cccc(Oc2ccccc2)c1` (stereo unspecified), the Potency result in experiment [1], in experiment [2], in [3], in [17], in experiment [6] and in [12] was “inactive” in each case. Also, the Potency result in [13], in experiment [14], in [15] and in [16] was “inactive” throughout. Also, the result in [4] and in [5] was inactive.

Regarding `Nc1ccc(C(=O)OCCCOC(=O)c2ccc(N)cc2)cc1`, the Potency entry in [1], in experiment [2], in experiment [3], in experiment [6], in experiment [7] and in [8] was “inactive” each time. Besides, the Potency entry in experiment [20], in [9], in experiment [10], in experiment [11], in experiment [14] and in [15] was “inactive” throughout. Further, the Potency result in experiment [16] was “inactive”. In addition, the result in [4] and in experiment [5] was inactive.

For the compound `BrCCCCCBr`, the Potency entry in experiment [1], in experiment [2], in experiment [3], in experiment [6], in experiment [18] and in experiment [7] was “inactive” each time. For the same compound, the Potency result in [20], in experiment [9], in experiment [11], in experiment [12], in experiment [13] and in [14] was “inactive” throughout. Further, the Potency entry in [15] and in experiment [16] was “inactive” throughout. The result in experiment [4] and in [5] was inactive.

In the case of `C=C(C)C(=O)OCCCC`, the Potency entry in [1], in experiment [2], in [3], in experiment [6], in experiment [18] and in experiment [8] was “inactive” each time. The Potency result in experiment [20], in experiment [9], in [10], in experiment [11], in [12] and in [13] was “inactive” in each case. For the same compound, the Potency result in experiment [14], in experiment [15] and in experiment [16] was “inactive” in each case. Also, the outcome in [4] and in experiment [5] was inactive.
